Compounds without any hit were thinned out: in the full panel of roughly 83,000, 20% have a hit.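 Note: values are percent growth. 100 is the growth of untreated cells, values between 100 and 0 indicate rising inhibition; between -100 and 0 indicates cell death.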 Values without a mark were called inactive. Activity calls are given as the source filed them. The calls were made as follows: active = growth percent below 10; inactive = the rest.

Here are results for seven compounds from PubChem BioAssay (NCI).

What all share (assay): NCI-60 one-dose screen, 48 h (100 = growth as untreated, 0 = no growth, -100 = all killed)
Assay [1] relates to NCI-H23 lung. To be noted: 10 µM unless noted.
Assay [2] concerns NCI-H322M lung. To be noted: 10 µM unless noted.
Assay [3] has as its system HOP-62 NSCLC. To be noted: 10 µM unless noted.
The test system of assay [4] is NCI-H460 lung. To be noted: 10 µM unless noted.
The test system of assay [5] is NCI-H522 lung. To be noted: 10 µM unless noted.
Assay [6] has as its system A549/ATCC NSCLC. To be noted: 10 µM unless noted.
In assay [7] the test system is 786-0 renal. To be noted: 10 µM unless noted.
The test system of assay [8] is COLO 205 colon. To be noted: 10 µM unless noted.
In assay [9] the test system is DU-145 prostate. To be noted: 10 µM unless noted.
For assay [10], the system named is K-562 leukemia. To be noted: 10 µM unless noted.
Assay [11] deals with MALME-3M melanoma. To be noted: 10 µM unless noted.
For assay [12], the system named is MDA-MB-231 breast. To be noted: 10 µM unless noted.
The test system of assay [13] is SF-268 CNS. To be noted: 10 µM unless noted.
In assay [14] the test system is SF-295 CNS. To be noted: 10 µM unless noted.
Assay [15] relates to SF-539 CNS. To be noted: 10 µM unless noted.
Assay [16] deals with UACC-257 melanoma. To be noted: 10 µM unless noted.
The subject of assay [17] is RXF 393 renal. To be noted: 10 µM unless noted.
Assay [18] has as its system M14 melanoma. To be noted: 10 µM unless noted.
The test system of assay [19] is NCI-H226 lung. To be noted: 10 µM unless noted.
Assay [20] relates to HOP-92 NSCLC. To be noted: 10 µM.

Regarding `COc1cc(Cn2cc3c(c2)-c2onc(CN4CCCC4)c2CC3)cc(OC)c1OC`, the growth in assay [1] was 86%; in [2], 90.6%; in assay [3], 92.8%; in assay [4] it was 109%; in assay [5], 84.2%; in assay [6] it was 100%. Moreover, the growth in [7] was 99.4%; in assay [8], 109%; in assay [9], 75.6%; in [10], 59.9%; in assay [11], 66.5%; in assay [12] it was 91.3%. Further, the growth was 91.4% in assay [13], 85.8% in assay [14], 92.7% in assay [15] and 97.1% in assay [16].

`O=C(CN1CCN(c2cc(=O)[nH]c3ccc(F)cc23)CC1)Nc1ccc(Cl)cc1`: the growth in assay [1] was 61.9%; in assay [2], 80.2%; in [3], 43.9%; in assay [4], 41.1%; in assay [5], 13.1%; in assay [6] it was 71.8%. The growth in assay [7] is 36.3%; in [8], 112%; in [9], 78.1%; in assay [10], 78.8%; in [12], 62.2%; in assay [17], -3.61% (active). For the same compound, the growth in assay [13] was 38.3%; in [14], 67.2%; in assay [15], 56.9%; in assay [16], 65%; in [18], 85%.

Consider `CC(=O)O[C@@H]1C(=O)N(c2cnccn2)[C@H]1c1ccccc1[N+](=O)[O-]`, for which the growth in assay [19] is 39.3%; in assay [2] it was 36.6%; in [3], 41.5%; in assay [4], -5.1% (active); in assay [20] it was 9.48% (active); in [5], -45.7% (active). For the same compound, the growth was 14.4% in assay [6]; 14.7% in [7]; 20.9% in [8]; 2.33% (active) in assay [9]; 9.97% (active) in assay [10]; 51.8% in assay [11]. For the same compound, the growth is 22.4% in assay [12]; 62.9% in [17]; 19.4% in [13]; 23.9% in [14]; -32.5% (active) in assay [15]; 44.7% in assay [16]. In addition, in [18], the growth was -2.82% (active).

For `CCCCCCCn1cc2c(N[C@H](C)c3ccccc3)ncnc2n1`, the growth in assay [19] is 100%; in assay [2], 101%; in assay [3], 95.7%; in assay [4], 104%; in [5], 99.6%; in assay [6], 106%. Also, the growth was 105% in [7]; 115% in [8]; 98.1% in assay [9]; 106% in assay [10]; 94.2% in assay [11]; 98.4% in assay [12]. Further, the growth in assay [17] is 97.1%; in assay [13] it was 102%; in [14], 94.5%; in assay [15], 98.8%; in assay [16] it was 110%; in [18], 99.8%.

As to `O=C(c1ccc(Cl)cc1)C1[C@H](c2ccc(Cl)cc2)[C@@H](c2ccccc2)NC12C(=O)Nc1ccccc12` (some centres undefined), the growth is 53.5% in assay [19]; 65.5% in assay [2]; 69.6% in assay [3]; 32.7% in [4]; 50.4% in [20]; 78% in [5]. For the same compound, the growth was 42.6% in [6]; 64.2% in [7]; 73% in assay [8]; 65.1% in [9]; 33.6% in [10]; 78.7% in [11]. In addition, the growth in assay [12] was 53.6%; in assay [17], 48%; in assay [13], 48.1%; in assay [14], 45.6%; in [15], 74.8%; in assay [16] it was 75.2%. The growth in assay [18] was 50.2%.

As to `COc1cccc(/C=C(/C)c2ccc3cccc(OC)c3[o+]2)c1O`, the growth was 105% in assay [1]; 98.8% in assay [2]; 106% in assay [3]; 102% in [4]; 93.6% in assay [5]; 102% in assay [6]. In addition, the growth was 98.5% in assay [7]; 118% in assay [8]; 107% in assay [9]; 97.2% in assay [10]; 105% in assay [11]; 89.8% in assay [12]. Also, the growth in [13] was 95.3%; in assay [14] it was 101%; in assay [15] it was 103%; in [16], 110%.

In the case of `COc1ccc(-c2nc(C(Cl)Cl)nc3cc(-c4ccccc4)nn23)cc1`, the growth in assay [19] was 63.2%; in [2], -33.8% (active); in assay [3], -11.5% (active); in assay [4], -75.9% (active); in assay [20] it was -14.8% (active); in assay [5] it was -59.4% (active). Also, the growth in assay [6] is -42.9% (active); in assay [7] it was 68.8%; in assay [8], -74.6% (active); in assay [9] it was -26.7% (active); in assay [10], 7.86% (active); in [11], -44.9% (active). The growth was 6.65% (active) in [12]; -82.1% (active) in assay [17]; 14.2% in [13]; 9.62% (active) in assay [14]; 35.5% in assay [15]; 4.58% (active) in assay [16]. The growth in assay [18] was -69% (active).
